# Results: paper PMC7862700, “An all-to-all approach to the identification of sequence-specific readers for epigenetic DNA modifications on cytosine”
# Legend:
# Experiment in all cases: DAPPL (digital affinity profiling via proximity ligation, sequencing); 10 mM Tris-HCl pH 7.5, 50 mM NaCl, 1 mM DTT, 4% glycerol, room temperature, 30 min; GST-TFs on glutathione beads, 16-mer random dsDNA library, 0.1% formaldehyde crosslink after washing; high values mean tight binding
# [1] = molecular target: T1, FLI1 (Homo sapiens, UniProt Q01543 1-452); details: protein: recombinant; tags: N-terminal GST; dsDNA, one strand shown
# T1 sequence: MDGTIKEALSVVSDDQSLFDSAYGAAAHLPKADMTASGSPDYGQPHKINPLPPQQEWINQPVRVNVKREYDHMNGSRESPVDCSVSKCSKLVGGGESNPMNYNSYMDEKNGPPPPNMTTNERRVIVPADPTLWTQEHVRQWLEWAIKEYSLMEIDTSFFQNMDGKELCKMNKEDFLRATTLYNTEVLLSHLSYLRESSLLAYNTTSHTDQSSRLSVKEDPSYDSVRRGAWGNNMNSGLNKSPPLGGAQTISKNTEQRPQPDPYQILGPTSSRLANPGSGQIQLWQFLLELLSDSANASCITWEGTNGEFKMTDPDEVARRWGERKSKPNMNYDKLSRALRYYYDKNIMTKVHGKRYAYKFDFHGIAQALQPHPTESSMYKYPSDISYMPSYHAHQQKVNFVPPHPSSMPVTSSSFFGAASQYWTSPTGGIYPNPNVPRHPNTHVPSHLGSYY
# Method in brief: (§1)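 In yeast, human transcription factors were expressed with a GST fusion, then pulled down on glutathione beads and given DNA barcodes. Pooled with a tag-only sample, they were exposed to 200 nmole of a 16-mer random double-stranded DNA library (Tris/NaCl/DTT/glycerol buffer, room temperature, 30 min), washed, crosslinked with 0.1% formaldehyde, proximity-ligated using BsaI/T4 ligase for 1 h at 37 °C, PCR-amplified and read on an Illumina NextSeq500. Each hexamer's frequency of reads for a factor, divided by the matching frequency for the tag-only sample, gives the binding signal.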
# [2] = molecular target: T2, ELK1 (Homo sapiens, UniProt P19419 1-428); details: protein: recombinant; tags: N-terminal GST; dsDNA, one strand shown
# T2 sequence: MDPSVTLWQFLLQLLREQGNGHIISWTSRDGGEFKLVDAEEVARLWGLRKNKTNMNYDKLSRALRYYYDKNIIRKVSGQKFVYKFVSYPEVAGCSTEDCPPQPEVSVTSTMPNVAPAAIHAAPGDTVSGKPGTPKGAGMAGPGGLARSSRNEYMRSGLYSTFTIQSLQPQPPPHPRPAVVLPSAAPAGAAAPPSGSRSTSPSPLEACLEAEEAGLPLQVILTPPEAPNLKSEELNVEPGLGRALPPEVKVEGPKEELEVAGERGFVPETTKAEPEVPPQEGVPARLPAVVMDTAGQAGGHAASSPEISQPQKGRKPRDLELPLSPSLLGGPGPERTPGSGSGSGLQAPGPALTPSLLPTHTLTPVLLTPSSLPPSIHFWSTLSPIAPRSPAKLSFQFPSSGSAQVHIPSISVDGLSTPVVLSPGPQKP
# Method in brief: as §1
# [3] = molecular target: T3, GABPA (Homo sapiens, UniProt Q06546 1-454); details: protein: recombinant; tags: N-terminal GST; dsDNA, one strand shown
# T3 sequence: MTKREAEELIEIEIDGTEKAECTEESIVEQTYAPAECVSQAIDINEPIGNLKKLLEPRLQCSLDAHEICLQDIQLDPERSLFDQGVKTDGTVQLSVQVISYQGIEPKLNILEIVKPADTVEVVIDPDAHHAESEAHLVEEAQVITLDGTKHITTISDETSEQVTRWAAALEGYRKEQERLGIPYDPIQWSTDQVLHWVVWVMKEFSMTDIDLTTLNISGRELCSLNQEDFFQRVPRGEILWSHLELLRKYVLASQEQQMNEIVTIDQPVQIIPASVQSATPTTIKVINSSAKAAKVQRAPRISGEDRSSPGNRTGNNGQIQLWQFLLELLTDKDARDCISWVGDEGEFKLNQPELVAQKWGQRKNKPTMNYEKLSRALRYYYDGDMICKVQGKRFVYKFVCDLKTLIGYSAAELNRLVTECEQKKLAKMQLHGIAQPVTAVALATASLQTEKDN
# Method in brief: as §1
# [4] = molecular target: T4, ERG (Homo sapiens, UniProt P11308 1-479); details: protein: recombinant; tags: N-terminal GST; dsDNA, one strand shown
# T4 sequence: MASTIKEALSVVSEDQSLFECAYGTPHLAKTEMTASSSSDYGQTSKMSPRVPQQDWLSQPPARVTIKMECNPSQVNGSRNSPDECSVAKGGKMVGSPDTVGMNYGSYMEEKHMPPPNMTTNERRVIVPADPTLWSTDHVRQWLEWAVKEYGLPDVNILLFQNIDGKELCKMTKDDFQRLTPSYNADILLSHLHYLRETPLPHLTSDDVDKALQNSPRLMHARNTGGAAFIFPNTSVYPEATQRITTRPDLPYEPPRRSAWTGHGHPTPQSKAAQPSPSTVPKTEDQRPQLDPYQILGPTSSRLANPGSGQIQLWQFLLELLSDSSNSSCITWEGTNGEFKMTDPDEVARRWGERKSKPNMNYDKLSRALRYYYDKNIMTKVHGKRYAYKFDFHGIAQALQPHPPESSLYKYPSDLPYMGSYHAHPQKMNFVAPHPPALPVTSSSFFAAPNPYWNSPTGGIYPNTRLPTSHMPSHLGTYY
# Method in brief: as §1
# [5] = molecular target: ELF1 (Homo sapiens, UniProt P32519 1-619); details: protein: recombinant; tags: N-terminal GST; dsDNA, one strand shown
# Method in brief: as §1
# [6] = molecular target: T5, EHF (Homo sapiens, UniProt Q9NZC4 1-300); details: protein: recombinant; tags: N-terminal GST; dsDNA, one strand shown
# T5 sequence: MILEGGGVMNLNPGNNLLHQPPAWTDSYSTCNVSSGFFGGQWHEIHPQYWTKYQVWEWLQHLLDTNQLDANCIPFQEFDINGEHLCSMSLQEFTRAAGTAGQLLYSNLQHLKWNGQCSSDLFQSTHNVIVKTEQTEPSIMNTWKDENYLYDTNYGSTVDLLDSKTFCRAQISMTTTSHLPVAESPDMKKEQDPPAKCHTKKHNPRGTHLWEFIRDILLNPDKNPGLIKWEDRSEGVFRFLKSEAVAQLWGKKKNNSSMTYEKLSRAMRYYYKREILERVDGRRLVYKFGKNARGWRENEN
# Method in brief: as §1
# [7] = molecular target: SPI1 (Homo sapiens, UniProt P17947 1-270); details: protein: recombinant; tags: N-terminal GST; dsDNA, one strand shown
# Method in brief: as §1
# [8] = molecular target: SPIB (Homo sapiens, UniProt Q01892 1-262); details: protein: recombinant; tags: N-terminal GST; dsDNA, one strand shown
# Method in brief: as §1
# [9] = molecular target: T6, ELK3 (Homo sapiens, UniProt P41970 1-407); details: protein: recombinant; tags: N-terminal GST; dsDNA, one strand shown
# T6 sequence: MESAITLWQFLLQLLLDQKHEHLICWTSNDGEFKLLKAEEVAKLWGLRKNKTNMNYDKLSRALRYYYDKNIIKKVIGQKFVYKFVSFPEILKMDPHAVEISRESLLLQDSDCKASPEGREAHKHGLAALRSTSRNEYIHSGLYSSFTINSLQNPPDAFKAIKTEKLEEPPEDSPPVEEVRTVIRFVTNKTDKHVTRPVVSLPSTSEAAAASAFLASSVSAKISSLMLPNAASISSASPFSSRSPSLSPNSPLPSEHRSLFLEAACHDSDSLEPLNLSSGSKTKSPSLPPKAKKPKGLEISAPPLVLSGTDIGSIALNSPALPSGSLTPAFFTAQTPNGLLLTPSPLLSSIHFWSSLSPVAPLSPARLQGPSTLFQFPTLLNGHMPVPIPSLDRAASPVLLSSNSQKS
# Method in brief: as §1
# [10] = molecular target: T7, FEV (Homo sapiens, UniProt Q99581 1-238); details: protein: recombinant; tags: N-terminal GST; dsDNA, one strand shown
# T7 sequence: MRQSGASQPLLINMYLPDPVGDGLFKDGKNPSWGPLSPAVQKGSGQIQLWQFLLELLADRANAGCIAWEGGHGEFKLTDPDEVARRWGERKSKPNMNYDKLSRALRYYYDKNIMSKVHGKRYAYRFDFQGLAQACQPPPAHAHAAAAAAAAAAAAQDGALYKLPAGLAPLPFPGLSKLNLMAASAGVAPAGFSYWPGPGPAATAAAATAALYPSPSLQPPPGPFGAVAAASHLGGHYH
# Method in brief: as §1
# [11] = molecular target: ETV5 (Homo sapiens, UniProt P41161 1-510); details: protein: recombinant; tags: N-terminal GST; dsDNA, one strand shown
# Method in brief: as §1
# [12] = molecular target: HSF1 (Homo sapiens, UniProt Q00613 1-529); details: protein: recombinant; tags: N-terminal GST; chain copies: 3; dsDNA, one strand shown
# Method in brief: as §1
# [13] = molecular target: T8, SPIC (Homo sapiens, UniProt Q8N5J4 1-248); details: protein: recombinant; tags: N-terminal GST; dsDNA, one strand shown
# T8 sequence: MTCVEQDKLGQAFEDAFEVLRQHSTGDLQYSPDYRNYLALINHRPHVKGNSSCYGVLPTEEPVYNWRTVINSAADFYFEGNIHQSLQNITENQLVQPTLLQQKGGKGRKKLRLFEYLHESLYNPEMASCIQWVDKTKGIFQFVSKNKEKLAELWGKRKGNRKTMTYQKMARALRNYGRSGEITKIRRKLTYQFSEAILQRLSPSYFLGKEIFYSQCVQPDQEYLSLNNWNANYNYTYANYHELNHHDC
# Method in brief: as §1
# [14] = molecular target: ELF4 (Homo sapiens, UniProt Q99607 1-663); details: protein: recombinant; tags: N-terminal GST; dsDNA, one strand shown
# Method in brief: as §1
# [15] = molecular target: T9, ELK4 (Homo sapiens, UniProt P28324-2 1-405); details: protein: recombinant; tags: N-terminal GST; dsDNA, one strand shown
# T9 sequence: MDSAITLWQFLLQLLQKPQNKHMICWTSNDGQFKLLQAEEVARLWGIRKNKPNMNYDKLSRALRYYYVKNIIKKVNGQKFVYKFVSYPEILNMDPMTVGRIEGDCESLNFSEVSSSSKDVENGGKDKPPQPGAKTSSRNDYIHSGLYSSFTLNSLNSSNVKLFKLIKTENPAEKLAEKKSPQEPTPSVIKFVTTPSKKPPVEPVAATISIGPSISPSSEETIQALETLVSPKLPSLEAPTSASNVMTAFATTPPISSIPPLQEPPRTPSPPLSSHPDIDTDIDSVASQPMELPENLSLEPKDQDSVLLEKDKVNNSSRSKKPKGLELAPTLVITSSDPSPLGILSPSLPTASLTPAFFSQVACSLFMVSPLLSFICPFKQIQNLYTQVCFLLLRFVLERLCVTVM
# Method in brief: as §1
# [16] = molecular target: T10, ETV2 (Homo sapiens, UniProt O00321 1-342); details: protein: recombinant; tags: N-terminal GST; dsDNA, one strand shown
# T10 sequence: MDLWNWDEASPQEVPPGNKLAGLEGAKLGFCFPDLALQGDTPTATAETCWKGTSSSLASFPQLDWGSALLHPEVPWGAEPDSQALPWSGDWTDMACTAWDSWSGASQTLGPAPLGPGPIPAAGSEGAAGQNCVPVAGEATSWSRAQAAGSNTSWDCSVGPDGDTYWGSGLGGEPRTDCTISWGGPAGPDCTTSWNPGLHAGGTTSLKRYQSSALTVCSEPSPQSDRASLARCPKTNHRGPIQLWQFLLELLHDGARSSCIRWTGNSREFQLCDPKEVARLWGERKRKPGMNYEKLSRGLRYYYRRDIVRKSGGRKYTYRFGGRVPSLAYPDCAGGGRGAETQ
# Method in brief: as §1
# [17] = molecular target: T11, ELF3 (Homo sapiens, UniProt P78545 1-371); details: protein: recombinant; tags: N-terminal GST; dsDNA, one strand shown
# T11 sequence: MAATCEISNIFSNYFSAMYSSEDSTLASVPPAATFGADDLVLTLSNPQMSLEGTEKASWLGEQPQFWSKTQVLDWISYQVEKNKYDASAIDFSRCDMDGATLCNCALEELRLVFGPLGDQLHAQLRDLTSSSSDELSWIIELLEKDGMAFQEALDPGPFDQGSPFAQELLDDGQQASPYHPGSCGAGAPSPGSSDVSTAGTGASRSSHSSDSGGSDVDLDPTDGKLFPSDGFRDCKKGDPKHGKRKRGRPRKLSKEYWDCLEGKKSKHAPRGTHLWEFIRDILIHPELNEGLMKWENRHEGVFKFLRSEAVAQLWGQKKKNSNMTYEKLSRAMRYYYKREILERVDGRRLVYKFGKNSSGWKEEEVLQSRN
# Method in brief: as §1
# [18] = molecular target: CRX (Homo sapiens, UniProt O43186 1-299); details: protein: recombinant; tags: N-terminal GST; dsDNA, one strand shown
# Method in brief: as §1
# [19] = molecular target: ETV1 (Homo sapiens, UniProt P50549 1-477); details: protein: recombinant; tags: N-terminal GST; dsDNA, one strand shown
# Method in brief: as §1
# Sequence of CRX (O43186 whole entry): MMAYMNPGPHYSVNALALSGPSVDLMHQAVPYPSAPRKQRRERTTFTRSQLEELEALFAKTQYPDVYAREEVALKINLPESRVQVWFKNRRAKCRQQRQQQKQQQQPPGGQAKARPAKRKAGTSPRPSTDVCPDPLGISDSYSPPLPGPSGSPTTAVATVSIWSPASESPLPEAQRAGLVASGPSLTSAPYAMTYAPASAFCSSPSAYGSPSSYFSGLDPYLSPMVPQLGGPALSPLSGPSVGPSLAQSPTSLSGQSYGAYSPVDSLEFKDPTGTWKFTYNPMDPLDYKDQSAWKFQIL
# Sequence of HSF1 (Q00613 whole entry): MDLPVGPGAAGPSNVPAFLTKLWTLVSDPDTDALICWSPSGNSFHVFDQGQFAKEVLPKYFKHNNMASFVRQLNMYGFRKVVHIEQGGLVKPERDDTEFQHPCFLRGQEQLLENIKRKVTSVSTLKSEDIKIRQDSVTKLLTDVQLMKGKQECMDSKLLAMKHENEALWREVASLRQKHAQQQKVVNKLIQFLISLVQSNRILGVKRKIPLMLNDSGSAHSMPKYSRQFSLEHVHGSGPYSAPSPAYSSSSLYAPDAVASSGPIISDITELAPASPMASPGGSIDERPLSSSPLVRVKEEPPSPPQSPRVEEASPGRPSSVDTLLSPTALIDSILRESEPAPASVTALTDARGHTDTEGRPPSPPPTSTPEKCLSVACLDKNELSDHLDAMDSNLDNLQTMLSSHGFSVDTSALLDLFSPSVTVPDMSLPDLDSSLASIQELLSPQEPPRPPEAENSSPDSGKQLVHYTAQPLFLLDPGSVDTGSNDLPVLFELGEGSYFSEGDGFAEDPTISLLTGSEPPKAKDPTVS
# Sequence of ETV5 (P41161 whole entry): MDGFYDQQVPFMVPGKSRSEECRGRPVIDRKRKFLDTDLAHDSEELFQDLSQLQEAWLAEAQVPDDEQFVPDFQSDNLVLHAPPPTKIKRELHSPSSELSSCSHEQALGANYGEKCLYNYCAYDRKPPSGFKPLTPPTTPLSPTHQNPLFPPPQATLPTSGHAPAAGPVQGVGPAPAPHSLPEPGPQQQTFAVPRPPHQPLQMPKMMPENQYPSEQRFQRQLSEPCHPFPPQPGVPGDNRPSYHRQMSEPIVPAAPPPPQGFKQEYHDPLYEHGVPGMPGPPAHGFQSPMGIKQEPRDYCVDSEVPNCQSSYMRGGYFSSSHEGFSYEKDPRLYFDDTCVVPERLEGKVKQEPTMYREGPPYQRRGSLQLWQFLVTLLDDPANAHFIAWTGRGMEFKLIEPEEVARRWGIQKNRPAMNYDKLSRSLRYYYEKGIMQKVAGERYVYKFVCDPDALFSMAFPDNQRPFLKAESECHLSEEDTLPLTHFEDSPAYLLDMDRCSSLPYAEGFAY
# Sequence of ELF1 (P32519 whole entry): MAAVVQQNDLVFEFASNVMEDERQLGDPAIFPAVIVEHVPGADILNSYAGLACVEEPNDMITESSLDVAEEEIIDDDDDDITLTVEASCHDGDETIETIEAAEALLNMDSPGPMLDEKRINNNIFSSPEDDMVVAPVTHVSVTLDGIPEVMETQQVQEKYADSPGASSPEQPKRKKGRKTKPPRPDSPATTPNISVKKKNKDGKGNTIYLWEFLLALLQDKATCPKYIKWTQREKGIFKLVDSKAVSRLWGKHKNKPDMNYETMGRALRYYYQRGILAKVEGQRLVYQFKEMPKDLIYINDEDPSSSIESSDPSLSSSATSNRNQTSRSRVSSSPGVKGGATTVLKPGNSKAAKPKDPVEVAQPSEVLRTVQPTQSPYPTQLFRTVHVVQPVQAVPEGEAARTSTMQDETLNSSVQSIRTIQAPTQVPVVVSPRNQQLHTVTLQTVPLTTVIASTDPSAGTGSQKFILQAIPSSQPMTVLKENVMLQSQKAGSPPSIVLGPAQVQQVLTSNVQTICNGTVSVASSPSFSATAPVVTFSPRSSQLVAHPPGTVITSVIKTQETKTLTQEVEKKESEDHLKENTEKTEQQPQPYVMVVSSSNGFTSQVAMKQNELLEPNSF
# Sequence of SPIB (Q01892 whole entry): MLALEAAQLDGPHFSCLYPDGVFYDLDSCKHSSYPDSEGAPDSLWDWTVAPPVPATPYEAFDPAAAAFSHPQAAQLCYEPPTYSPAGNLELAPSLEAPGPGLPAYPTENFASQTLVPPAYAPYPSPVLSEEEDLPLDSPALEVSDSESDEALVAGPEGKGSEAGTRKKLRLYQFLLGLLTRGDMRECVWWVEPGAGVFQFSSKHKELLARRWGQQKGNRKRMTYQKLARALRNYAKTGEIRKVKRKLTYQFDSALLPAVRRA
# Sequence of ELF4 (Q99607 whole entry): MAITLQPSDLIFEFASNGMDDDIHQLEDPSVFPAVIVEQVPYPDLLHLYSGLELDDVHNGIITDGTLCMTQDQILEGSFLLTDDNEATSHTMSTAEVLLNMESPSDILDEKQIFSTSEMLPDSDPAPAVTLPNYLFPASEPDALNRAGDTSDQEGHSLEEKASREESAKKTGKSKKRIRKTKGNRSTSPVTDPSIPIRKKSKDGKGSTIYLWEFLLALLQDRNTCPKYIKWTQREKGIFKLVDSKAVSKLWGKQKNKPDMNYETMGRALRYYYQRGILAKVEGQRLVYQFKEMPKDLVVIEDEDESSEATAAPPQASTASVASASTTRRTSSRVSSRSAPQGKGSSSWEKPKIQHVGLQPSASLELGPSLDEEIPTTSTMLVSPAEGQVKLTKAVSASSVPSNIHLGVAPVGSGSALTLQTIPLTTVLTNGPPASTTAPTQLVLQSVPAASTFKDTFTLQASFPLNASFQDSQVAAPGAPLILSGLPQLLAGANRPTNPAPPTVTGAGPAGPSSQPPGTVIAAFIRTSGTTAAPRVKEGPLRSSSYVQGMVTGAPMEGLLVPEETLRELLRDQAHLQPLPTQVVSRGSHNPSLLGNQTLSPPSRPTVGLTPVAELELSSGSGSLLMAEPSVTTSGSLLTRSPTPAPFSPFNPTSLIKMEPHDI
# Sequence of ETV1 (P50549 whole entry): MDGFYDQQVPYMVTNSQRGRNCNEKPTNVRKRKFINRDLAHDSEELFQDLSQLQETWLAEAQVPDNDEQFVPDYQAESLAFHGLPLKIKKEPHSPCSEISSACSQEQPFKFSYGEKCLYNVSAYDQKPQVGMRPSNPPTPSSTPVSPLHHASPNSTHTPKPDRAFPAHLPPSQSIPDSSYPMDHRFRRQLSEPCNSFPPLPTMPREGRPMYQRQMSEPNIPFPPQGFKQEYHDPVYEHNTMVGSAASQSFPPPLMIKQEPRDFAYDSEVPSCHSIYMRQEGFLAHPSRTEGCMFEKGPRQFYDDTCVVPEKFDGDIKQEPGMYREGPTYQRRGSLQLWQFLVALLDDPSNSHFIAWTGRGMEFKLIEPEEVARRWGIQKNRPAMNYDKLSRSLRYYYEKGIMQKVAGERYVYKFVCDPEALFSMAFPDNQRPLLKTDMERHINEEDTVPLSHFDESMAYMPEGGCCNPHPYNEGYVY
sequence,measurement,setting,value
AAGATT,binding signal,[1],"1.1 fold enrichment (6-mer frequency, TF over GST control)"
same,binding signal,[2],"1.17 fold enrichment (6-mer frequency, TF over GST control)"
same,binding signal,[3],"1.18 fold enrichment (6-mer frequency, TF over GST control)"
same,binding signal,[4],"1.17 fold enrichment (6-mer frequency, TF over GST control)"
same,binding signal,[5],"1.19 fold enrichment (6-mer frequency, TF over GST control)"
same,binding signal,[6],"1.16 fold enrichment (6-mer frequency, TF over GST control)"
same,binding signal,[7],"1.12 fold enrichment (6-mer frequency, TF over GST control)"
same,binding signal,[8],"1.16 fold enrichment (6-mer frequency, TF over GST control)"
same,binding signal,[9],"1.04 fold enrichment (6-mer frequency, TF over GST control)"
same,binding signal,[10],"1.06 fold enrichment (6-mer frequency, TF over GST control)"
same,binding signal,[11],"1.25 fold enrichment (6-mer frequency, TF over GST control)"
same,binding signal,[12],"2.11 fold enrichment (6-mer frequency, TF over GST control)"
same,binding signal,[13],"1.12 fold enrichment (6-mer frequency, TF over GST control)"
same,binding signal,[14],"1.22 fold enrichment (6-mer frequency, TF over GST control)"
same,binding signal,[15],"1.35 fold enrichment (6-mer frequency, TF over GST control)"
same,binding signal,[16],"1.16 fold enrichment (6-mer frequency, TF over GST control)"
same,binding signal,[17],"1.08 fold enrichment (6-mer frequency, TF over GST control)"
same,binding signal,[18],"2.4 fold enrichment (6-mer frequency, TF over GST control)"
same,binding signal,[19],"1.18 fold enrichment (6-mer frequency, TF over GST control)"
